The source of these data is PubChem BioAssay (Tox21).

Test [1] is described as follows: qHTS assay to test for compound auto fluorescence at 535 nm (green) in HEK293 cells (AID 720680).
A short description of test [2]: qHTS assay to test for compound auto fluorescence at 460 nm (blue) in HEK293 cell free culture (AID 720681). In a few lines:
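Blue fluorescence (Ex 405/Em 460 nm, triamterene-equivalent) was read immediately after pin transfer of compound or DMSO into medium (DMEM, 10% FBS) without cells.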
In general terms: qHTS replaces the single test concentration by a dilution series.

Test [3] is described as follows: qHTS assay to test for compound auto fluorescence at 535 nm (green) in HEK293 cell free culture (AID 720682). In a few lines: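 Steps: dispense DMEM/10% FBS into empty wells; pin in compound or DMSO; measure fluorescence at 485/535 nm. Values are fluorescein equivalents.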
Test [4] is described as follows: qHTS assay to test for compound auto fluorescence at 590 nm (red) in HEK293 cell free culture (AID 720683). In a few lines:
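Red-channel autofluorescence of compounds in culture medium (DMEM, 10% FBS), no cells, measured at 540/590 nm. Rose Bengal sodium is the reference fluorophore for equivalence.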

Test [5] in a line: qHTS assay to test for compound auto fluorescence at 590 nm (red) in HepG2 cell free culture (AID 720684). In a few lines:
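Cell-free; medium MEM + 10% FBS; compound or DMSO added by pintool; read Ex 540/Em 590 nm; Rose Bengal sodium as red reference fluorophore.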

Test [6] can be described thus: qHTS assay to test for compound auto fluorescence at 460 nm (blue) in HepG2 cell free culture (AID 720685). Summed up:
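Cell-free plates of MEM plus 10% FBS received 23 nL compound or DMSO vehicle; blue-channel (405/460 nm) intensity scored against triamterene as reference fluorophore.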

Test [7] can be described thus: qHTS assay to test for compound auto fluorescence at 535 nm (green) in HepG2 cell free culture (AID 720686).
The nature of test [8]: qHTS assay to test for compound auto fluorescence at 460 nm (blue) in HepG2 cells (AID 720687). In a few lines:
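Blue-channel autofluorescence (Ex/Em 405/460 nm, triamterene-equivalent) was measured after 1 hr compound exposure at 37 C, 5% CO2. Cells were HepG2, plated overnight at 37 C in MEM plus 10% FBS.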

Test [9] addresses Glucocorticoid receptor (Homo sapiens) (UniProt P04150). Description: qHTS assay to identify small molecule agonists of the glucocorticoid receptor (GR) signaling pathway (AID 720691; active = well fitted activation curve with a large enough effect in the signal ratio in the repeat runs, not every such curve was filed as active; the % refers to the signal ratio). In a few lines: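 A HeLa cervical cancer line expressing GR and a glucocorticoid response element-driven beta-lactamase gene is treated with compounds for 18 h; LiveBLAzer B/G FRET substrate is then applied and fluorescence read.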

Test [10] shares this target. The experiment in a line: qHTS assay to identify small molecule antagonists of the glucocorticoid receptor (GR) signaling pathway (AID 720692; active = well fitted inhibition curve with a large enough effect in the signal ratio in the repeat runs, not every such curve was filed as active; the % refers to the signal ratio). Summed up: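 GRE-bla HeLa line, dex-stimulated (5 nM final). Compound exposure 18 h, 37 C. Beta-lactamase FRET read after 2 h RT substrate.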
Test [11] is described as follows: qHTS assay to identify small molecule antagonists of the glucocorticoid receptor (GR) signaling pathway - cell viability counter screen (AID 720693). Also: nearly all actives have a fitted effect of over 55% in size.
Test [12] in a line: qHTS assay for identifying genotoxic compounds that show differential cytotoxicity against isogenic chicken DT40 cell lines with known DNA damage response pathways - wild type cell line (AID 743012). Also: nearly all actives have a fitted effect of over 60% in size. Also: potency is read from the fitted curve at half-maximal effect. In a few lines: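 300 wt DT40 cells/well; cpd (DMSO) pintool-transferred after ~0.5 h at 37 C/5% CO2; 40 h incubation; CellTiter-Glo added, 30 min RT; luminescence read.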
Test [13] is described as follows: qHTS assay for identifying genotoxic compounds that show differential cytotoxicity against isogenic chicken DT40 cell lines with known DNA damage response pathways - Rev3 mutant cell line (AID 743014). Also: nearly all actives have a fitted effect of over 55% in size. Also: potency is read from the fitted curve at half-maximal effect.
Test [14] is described as follows: qHTS assay for identifying genotoxic compounds that show differential cytotoxicity against isogenic chicken DT40 cell lines with known DNA damage response pathways - Rad54/Ku70 mutant cell line (AID 743015). Also: nearly all actives have a fitted effect of over 60% in size. Also: potency is read from the fitted curve at half-maximal effect.
Test [15] in a line: qHTS assay to identify small molecule antagonists of the androgen receptor (AR) signaling pathway - cell viability counter screen (AID 743033; also: nearly all actives have a fitted effect of over 45% in size).
The nature of test [16]: qHTS assay to identify small molecule antagonists of the androgen receptor (AR) signaling pathway using the MDA cell line - cell viability counter screen (AID 743041; also: nearly all actives have a fitted effect of over 45% in size). Summed up:
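Viability read by CellTiter-Fluor fluorescence in the same wells as the antagonist screen, added after 15.5 h of a 16 h, 37C exposure. Human breast carcinoma MDA-kb2 AR-luc cells, compounds co-dosed with agonist R1881.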

Test [17] addresses Androgen receptor (Homo sapiens) (UniProt P10275). Description: qHTS assay to identify small molecule agonists of the androgen receptor (AR) signaling pathway (AID 743036; active = well fitted activation curve with a large enough effect in the signal ratio in the repeat runs, with a control signal flat, not every such curve was filed as active; the % refers to the signal ratio). In a few lines: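 Reporter line: GeneBLAzer AR-UAS-bla-GripTite (HEK293). Steps: plate cells, 4 h rest, add compounds, 16 h at 37C, add LiveBLAzer B/G substrate, 2 h at RT, read fluorescence.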
For test [18] the target is unchanged. The experiment in a line: qHTS assay to identify small molecule agonists of the androgen receptor (AR) signaling pathway using the MDA cell line (AID 743040; also: nearly all actives have a fitted effect of over 20% in size; also: potency is read from the fitted curve at half-maximal effect). In a few lines:
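Luciferase agonist assay: 16 h compound exposure at 37C without CO2 in MDA-kb2 AR-luc cells, whose MMTV promoter responds to both AR and GR. Luminescence measured after 30 min room-temperature incubation with ONE-Glo.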

For test [19] the target is unchanged. Description: qHTS assay to identify small molecule antagonists of the androgen receptor (AR) signaling pathway using the MDA cell line (AID 743042; also: nearly all actives have a fitted effect of over 55% in size). In a few lines: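 Antagonist mode: compounds plus R1881 agonist added to MDA-kb2 AR-luc cells, incubated 16 h at 37C. Luciferase reporter luminescence quantified, with multiplexed CellTiter-Fluor readout for cell viability.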

For test [20] the target is unchanged. The experiment in a line: qHTS assay to identify small molecule antagonists of the androgen receptor (AR) signaling pathway (AID 743035; active = well fitted inhibition curve with a large enough effect in the signal ratio in the repeat runs, not every such curve was filed as active; the % refers to the signal ratio). In a few lines:
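In this cell-based reporter screen, compounds were tested in concentration series against R1881-activated HEK293 cells expressing beta-lactamase under UAS control; after 16 h at 37C, FRET substrate was added and fluorescence read 2 h later.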

A number with no mark means an inactive call. Inconclusive results are not listed. Calls of active or inactive are those of the source. Unless noted, calls follow the shape of the dose curve; as a rule, active = well fitted curve in the direction sought with a large enough effect in the repeat runs; inconclusive = weak or mixed curves; inactive = no such curve, though single readings can be large; an effect the other way counts as inactive or inconclusive.
% is scaled to controls: 0 for no effect and ±100 for the full control effect.

Glucocorticoid receptor (Homo sapiens), sequence (P04150 whole entry, looked up): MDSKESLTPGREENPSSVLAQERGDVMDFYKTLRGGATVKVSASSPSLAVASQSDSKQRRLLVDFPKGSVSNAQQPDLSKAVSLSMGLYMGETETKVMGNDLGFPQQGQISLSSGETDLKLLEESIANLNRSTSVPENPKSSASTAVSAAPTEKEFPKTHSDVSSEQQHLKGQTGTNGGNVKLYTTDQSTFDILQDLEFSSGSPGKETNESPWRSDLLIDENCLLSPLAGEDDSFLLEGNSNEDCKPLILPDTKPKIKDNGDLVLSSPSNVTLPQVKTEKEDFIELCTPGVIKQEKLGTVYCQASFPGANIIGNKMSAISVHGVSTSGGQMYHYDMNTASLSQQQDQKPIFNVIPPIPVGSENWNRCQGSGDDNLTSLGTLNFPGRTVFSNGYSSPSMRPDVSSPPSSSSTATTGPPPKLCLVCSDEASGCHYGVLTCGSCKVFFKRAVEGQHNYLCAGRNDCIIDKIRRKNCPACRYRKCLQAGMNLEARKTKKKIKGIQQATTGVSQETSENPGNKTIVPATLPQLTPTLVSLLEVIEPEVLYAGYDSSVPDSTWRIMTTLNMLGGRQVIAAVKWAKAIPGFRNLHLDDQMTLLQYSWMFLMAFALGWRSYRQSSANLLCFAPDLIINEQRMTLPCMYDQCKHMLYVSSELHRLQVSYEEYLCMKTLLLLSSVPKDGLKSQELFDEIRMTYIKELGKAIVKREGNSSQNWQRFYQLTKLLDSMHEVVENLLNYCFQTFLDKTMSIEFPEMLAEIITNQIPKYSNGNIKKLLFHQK
Androgen receptor (Homo sapiens), sequence (P10275 whole entry, looked up): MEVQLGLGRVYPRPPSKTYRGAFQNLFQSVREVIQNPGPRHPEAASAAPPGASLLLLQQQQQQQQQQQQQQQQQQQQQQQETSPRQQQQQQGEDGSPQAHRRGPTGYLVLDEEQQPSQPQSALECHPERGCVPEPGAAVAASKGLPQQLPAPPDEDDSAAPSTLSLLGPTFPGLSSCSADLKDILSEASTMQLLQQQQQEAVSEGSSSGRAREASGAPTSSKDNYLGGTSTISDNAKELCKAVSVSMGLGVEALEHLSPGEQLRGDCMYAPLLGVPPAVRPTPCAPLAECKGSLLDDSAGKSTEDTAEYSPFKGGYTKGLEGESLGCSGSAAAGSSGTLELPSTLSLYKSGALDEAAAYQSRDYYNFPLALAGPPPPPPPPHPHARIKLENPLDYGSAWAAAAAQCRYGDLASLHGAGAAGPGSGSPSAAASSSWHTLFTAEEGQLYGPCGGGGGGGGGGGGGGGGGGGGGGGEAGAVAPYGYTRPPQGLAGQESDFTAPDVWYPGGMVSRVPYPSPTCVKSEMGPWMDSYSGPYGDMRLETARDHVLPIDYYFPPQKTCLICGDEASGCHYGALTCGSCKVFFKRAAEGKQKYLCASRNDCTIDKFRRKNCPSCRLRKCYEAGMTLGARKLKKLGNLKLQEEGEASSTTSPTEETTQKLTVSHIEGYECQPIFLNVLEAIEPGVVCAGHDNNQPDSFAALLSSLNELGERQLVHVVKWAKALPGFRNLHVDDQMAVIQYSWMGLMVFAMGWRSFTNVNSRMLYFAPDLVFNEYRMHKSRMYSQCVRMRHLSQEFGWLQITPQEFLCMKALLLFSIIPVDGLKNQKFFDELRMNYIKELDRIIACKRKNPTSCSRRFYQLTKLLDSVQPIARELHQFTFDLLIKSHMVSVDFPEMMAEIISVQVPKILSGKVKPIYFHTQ

Regarding `NS(=O)(=O)c1cc(C2(O)NC(=O)c3ccccc32)ccc1Cl` (centres undefined), in test [1], the fluorescence, % of fluorescein is 0.0145% [at 18.6 µM]. Besides, the fluorescence, % of fluorescent control was -0.0547% [at 18.6 µM] in test [2], 0.411% [at 18.6 µM] in test [4], 0.0381% [at 18.6 µM] in test [6] and -0.125% [at 18.6 µM] in [8]. Moreover, the activity change in test [3] is 0.0635% [at 18.6 µM]. Besides, the fluorescence, % of Rose Bengal in test [5] is 0.348% [at 18.6 µM]. Besides, the fluorescence, % of fluorescein control in [7] was 0.0502% [at 18.6 µM]. The Potency result in test [9], in test [10], in [12], in test [13], in [14] and in [16] was “inactive” each time. Moreover, the outcome in test [11] and in [15] was inactive.
Take `CC(C)CCCCCCN`: the molecule was classed as inactive in [1], in test [3], in test [4], in test [5], in [7] and in [11]. The result in test [15], in test [17] and in [19] was inactive. In addition, the Potency result in test [2], in test [6], in test [8], in [9], in test [10] and in test [12] was “inactive” throughout. Moreover, the Potency entry in test [13], in test [14], in [18] and in test [16] was “inactive” in each case.
In the case of `O=C(O)c1ccccc1-c1ccc(C(F)(F)F)cc1`, the call in test [1], in test [3], in test [4], in test [5], in [7] and in [11] was inactive. In addition, the molecule was classed as inactive in test [15]. For the same molecule, the Potency entry in test [2], in test [6], in [8], in test [9], in test [10] and in test [12] was “inactive” in each case. Also, the Potency entry in test [13], in test [14] and in test [16] was “inactive” in each case.
`Nc1nc2c(ncn2CCC(CO)CO)c(=O)[nH]1`: the result in [1], in [3], in [4], in [5], in test [7] and in test [11] was inactive. In addition, the call in test [15] was inactive. The Potency result in test [2], in test [6], in [8], in test [9], in test [10] and in test [16] was “inactive” in each case. Also, the Potency in test [12] was 3.35 µM (active); in test [13] it was 5.96 µM (active); in [14] it was 5.96 µM (active).
With `CCOC(=O)Nc1ccc2c(c1)N(C(=O)CCN1CCOCC1)c1ccccc1S2`, the fluorescence, % of fluorescein in [1] is 0.023% [at 18.6 µM]. Further, the fluorescence, % of fluorescent control was 0.0825% [at 18.6 µM] in test [2], -0.268% [at 18.6 µM] in test [4], 0.0956% [at 18.6 µM] in [6] and -0.0127% [at 18.6 µM] in test [8]. The activity change in test [3] was -0.0159% [at 18.6 µM]. Besides, the fluorescence, % of Rose Bengal in [5] was 0.0254% [at 18.6 µM]. Moreover, the fluorescence, % of fluorescein control in test [7] was -0.013% [at 18.6 µM]. Also, the Potency result in test [9], in [10], in [12], in [13], in test [20] and in test [16] was “inactive” each time. For the same molecule, the molecule was called inactive in test [11], in test [15], in test [17] and in test [19]. Besides, the Potency in [18] was 12.7 µM (active).
Consider `CN(C)CCOC(c1ccc(Cl)cc1)c1ccccn1` (centres undefined), for which the molecule was classed as inactive in test [1], in test [3], in [4], in test [5], in test [7] and in test [11]. The outcome in [15] was inactive. In addition, the Potency entry in test [2], in test [6], in test [8], in [9], in test [10] and in test [12] was “inactive” throughout. For the same molecule, the Potency result in test [13], in test [14] and in test [16] was “inactive” throughout.
Consider `Oc1ccc2c(c1)OC[C@@H](N1CCC(O)(c3ccc(F)cc3)CC1)[C@H]2O`, for which the molecule was called inactive in test [1], in [3], in test [4], in test [5], in [7] and in [15]. Also, the Potency entry in test [2], in [6], in test [8], in test [9], in test [10] and in [16] was “inactive” each time.
